Results published in PubChem BioAssay AID1159580 (chemical genetic matrix, 2015).
Values joined by “and” are separate entries in the source; they are usually repeats but may differ in a detail not shown here. Equal entries are not always repeated. The campaign covered roughly 5,500 compounds. About 2,000 (36%) were called active. About 18% were inconclusive and are not listed. No stated cut-off is given here; in the data, active means normalized growth mostly below about 0.91 (no sharp cut-off); inconclusive means no clear call, values can overlap the other calls; inactive means mostly above about 0.92. The list shows a part of the results.

Test: chemical genetic growth profiling, strain panel (AID 1159580);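 further: tested at 20 µM; growth read once vehicle control cultures reached saturation at 30 °C; 1 = growth at the plate median or of vehicle wells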
Details: growth OD

Measured: normalized growth

O=C1c2ccccc2C(=O)C1c1ccccc1
active: S. cerevisiae deletion strains, locus YLR058C, strain SHM2 (second series), stronger effect = lower value 0.932 | S. cerevisiae deletion strains, locus YPL241C, strain CIN2, stronger effect = lower value 1.21 [resistant]
inactive: S. cerevisiae deletion strains, locus YKL085W, strain MDH1 (second series), stronger effect = lower value 0.994 | S. cerevisiae deletion strains, locus YKL085W, strain MDH1, stronger effect = lower value 0.994 | S. cerevisiae deletion strains, locus YKL160W, strain elf1, stronger effect = lower value 1 | S. cerevisiae deletion strains, locus YKL190W, strain CNB1, stronger effect = lower value 1 | S. cerevisiae deletion strains, locus YKR001C, strain vps1, stronger effect = lower value 1.01 | S. cerevisiae deletion strains, locus YKR026C, strain gcn3, stronger effect = lower value 0.976 | S. cerevisiae deletion strains, locus YKR091W, strain srl3, stronger effect = lower value 0.997 | S. cerevisiae deletion strains, locus YLL001W, strain dnm1, stronger effect = lower value 1 | S. cerevisiae deletion strains, locus YLL026W, stronger effect = lower value 0.993 | S. cerevisiae deletion strains, locus YLL041C, strain sdh2, stronger effect = lower value 1 | S. cerevisiae deletion strains, locus YLR027C, strain aat2, stronger effect = lower value 0.998 | S. cerevisiae deletion strains, locus YLR039C, strain RIC1, stronger effect = lower value 0.983 and 0.913 | S. cerevisiae deletion strains, locus YLR058C, strain SHM2, stronger effect = lower value 1.01 | S. cerevisiae deletion strains, locus YLR085C, strain ARP6, stronger effect = lower value 0.972 | S. cerevisiae deletion strains, locus YLR102C, strain apc9, stronger effect = lower value 1.01 | S. cerevisiae deletion strains, locus YLR113W, strain HOG1, stronger effect = lower value 0.934 | S. cerevisiae deletion strains, locus YLR221C, strain rsa3, stronger effect = lower value 1 | S. cerevisiae deletion strains, locus YLR258W, strain gsy2, stronger effect = lower value 1.02 | S. cerevisiae deletion strains, locus YLR262C, strain YPT6 (second series), stronger effect = lower value 1 | S. cerevisiae deletion strains, locus YLR262C, strain YPT6, stronger effect = lower value 0.967 and 0.909 | S. cerevisiae deletion strains, locus YLR268W, strain sec22, stronger effect = lower value 1.03 | S. cerevisiae deletion strains, locus YLR320W, strain mms22, stronger effect = lower value 1.01 | S. cerevisiae deletion strains, locus YLR330W, strain CHS5, stronger effect = lower value 0.999 | S. cerevisiae deletion strains, locus YLR342W, strain FKS1 (second series), stronger effect = lower value 1.01 | S. cerevisiae deletion strains, locus YLR342W, strain FKS1, stronger effect = lower value 0.998 | S. cerevisiae deletion strains, locus YLR357W, strain rsc2, stronger effect = lower value 1.03 | S. cerevisiae deletion strains, locus YLR370C, strain arc18, stronger effect = lower value 1 | S. cerevisiae deletion strains, locus YLR371W, strain rom2, stronger effect = lower value 1.01 | S. cerevisiae deletion strains, locus YLR384C, strain iki3, stronger effect = lower value 1 | S. cerevisiae deletion strains, locus YLR418C, strain cdc73, stronger effect = lower value 0.98 | S. cerevisiae deletion strains, locus YML016C, strain PPZ1, stronger effect = lower value 1 | S. cerevisiae deletion strains, locus YML032C, strain rad52, stronger effect = lower value 1.01 | S. cerevisiae deletion strains, locus YML094W, strain GIM5, stronger effect = lower value 0.945 | S. cerevisiae deletion strains, locus YML120C, strain ndi1, stronger effect = lower value 1.01 | S. cerevisiae deletion strains, locus YML124C, strain tub3, stronger effect = lower value 1.01 | S. cerevisiae deletion strains, locus YMR058W, strain fet3, stronger effect = lower value 0.999 | S. cerevisiae deletion strains, locus YMR078C, strain ctf18, stronger effect = lower value 1.01 | S. cerevisiae deletion strains, locus YMR125W, strain sto1, stronger effect = lower value 0.995 | S. cerevisiae deletion strains, locus YMR129W, stronger effect = lower value 0.992 | S. cerevisiae deletion strains, locus YMR205C, strain PFK2, stronger effect = lower value 1.01 | S. cerevisiae deletion strains, locus YMR219W, strain ESC1, stronger effect = lower value 0.954 | S. cerevisiae deletion strains, locus YMR223W, strain ubp8, stronger effect = lower value 1 | S. cerevisiae deletion strains, locus YMR231W, strain pep5, stronger effect = lower value 1 | S. cerevisiae deletion strains, locus YMR263W, strain SAP30, stronger effect = lower value 1.01 | S. cerevisiae deletion strains, locus YMR307W, strain GAS1, stronger effect = lower value 1.01 | S. cerevisiae deletion strains, locus YNL067W, strain RPL9B, stronger effect = lower value 0.999 | S. cerevisiae deletion strains, locus YNL071W, strain lat1, stronger effect = lower value 1 | S. cerevisiae deletion strains, locus YNL128W, strain TEP1, stronger effect = lower value 1.02 | S. cerevisiae deletion strains, locus YNL153C, strain GIM3, stronger effect = lower value 0.996 and 0.979 | S. cerevisiae deletion strains, locus YNL183C, strain NPR1, stronger effect = lower value 0.939 | S. cerevisiae deletion strains, locus YNL209W, strain ssb2, stronger effect = lower value 1.01 | S. cerevisiae deletion strains, locus YNL233W, strain BNI4, stronger effect = lower value 1 | S. cerevisiae deletion strains, locus YNL248C, strain rpa49, stronger effect = lower value 1 | S. cerevisiae deletion strains, locus YNL250W, strain rad50, stronger effect = lower value 0.989 | S. cerevisiae deletion strains, locus YNL271C, strain bni1, stronger effect = lower value 1 | S. cerevisiae deletion strains, locus YNL298W, strain CLA4 (second series), stronger effect = lower value 0.968 | S. cerevisiae deletion strains, locus YNL298W, strain CLA4, stronger effect = lower value 0.994 | S. cerevisiae deletion strains, locus YNL307C, strain MCK1, stronger effect = lower value 1 | S. cerevisiae deletion strains, locus YNL322C, strain KRE1 (second series), stronger effect = lower value 1 | S. cerevisiae deletion strains, locus YNL322C, strain KRE1, stronger effect = lower value 1 and 0.969 | S. cerevisiae deletion strains, locus YNR030W, strain Alg12, stronger effect = lower value 0.969 | S. cerevisiae deletion strains, locus YNR049C, strain mso1, stronger effect = lower value 0.998 | S. cerevisiae deletion strains, locus YNR052C, strain pop2, stronger effect = lower value 1.01 | S. cerevisiae deletion strains, locus YOL006C, strain TOP1, stronger effect = lower value 0.964 | S. cerevisiae deletion strains, locus YOL012C, strain htz1 0.826 | S. cerevisiae deletion strains, locus YOL147C, strain pex11, stronger effect = lower value 1.01 | S. cerevisiae deletion strains, locus YOR001W, strain rrp6, stronger effect = lower value 1.01 | S. cerevisiae deletion strains, locus YOR061W, strain CKA2, stronger effect = lower value 1 | S. cerevisiae deletion strains, locus YOR069W, strain VPS5, stronger effect = lower value 1 | S. cerevisiae deletion strains, locus YOR070C, strain gyp1, stronger effect = lower value 0.996 | S. cerevisiae deletion strains, locus YOR080W, strain dia2, stronger effect = lower value 1 | S. cerevisiae deletion strains, locus YOR083W, strain WHI5, stronger effect = lower value 0.999 | S. cerevisiae deletion strains, locus YOR106W, strain vam3, stronger effect = lower value 1.01 | S. cerevisiae deletion strains, locus YOR136W, strain idh2, stronger effect = lower value 1.01 | S. cerevisiae deletion strains, locus YOR144C, strain elg1, stronger effect = lower value 1 | S. cerevisiae deletion strains, locus YOR184W, strain ser1, stronger effect = lower value 1.02 | S. cerevisiae deletion strains, locus YOR231W, strain MKK1, stronger effect = lower value 0.992 | S. cerevisiae deletion strains, locus YOR265W, strain rbl2, stronger effect = lower value 0.995 | S. cerevisiae deletion strains, locus YOR270C, strain vph1, stronger effect = lower value 1.01 | S. cerevisiae deletion strains, locus YOR290C, strain snf2, stronger effect = lower value 0.997 | S. cerevisiae deletion strains, locus YOR316C, strain cot1, stronger effect = lower value 1.01 | S. cerevisiae deletion strains, locus YPL051W, strain arl3, stronger effect = lower value 1 | S. cerevisiae deletion strains, locus YPL055C, strain LGE1, stronger effect = lower value 1 and 0.972 | S. cerevisiae deletion strains, locus YPL078C, strain atp4, stronger effect = lower value 1 | S. cerevisiae deletion strains, locus YPL106C, strain sse1, stronger effect = lower value 1.01 | S. cerevisiae deletion strains, locus YPL240C, strain hsp82, stronger effect = lower value 1 | S. cerevisiae deletion strains, locus YPL256C, strain CLN2, stronger effect = lower value 0.917 | S. cerevisiae deletion strains, locus YPR119W, strain clb2, stronger effect = lower value 1.01 | S. cerevisiae deletion strains, locus YPR135W, strain CTF4, stronger effect = lower value 0.934 | S. cerevisiae deletion strains, locus YPR141C, strain kar3, stronger effect = lower value 0.987 | S. cerevisiae deletion strains, locus YPR163C, strain tif3, stronger effect = lower value 1.01 | S. cerevisiae deletion strains, locus YPR167C, strain met16, stronger effect = lower value 1.01 | S. cerevisiae deletion strains, strain wtn01, stronger effect = lower value 1.01 | S. cerevisiae strains, strain wild type, stronger effect = lower value 0.999 and 0.961
